Our source for the AC50 values is PubChem BioAssay AID720650 (Broad Institute, 2013).

Unmarked numbers belong to inactive results. The source made the active and inactive calls. No rule for the calls is given here. Where only a bound is given, the exact number is not on record here.

The assay can be described thus: C difficile toxins, biochemical counterscreen, UDPG substrate absence, confirmatory dose response (AID 720650). The note with it: series mostly up to 19.5 µM. Background: The purpose of a counterscreen is to sort out artefacts and off-target activity.
Broadly, the AC50 is the concentration at which the activity in the assay is half-maximal. As for `CCOC(=O)N1CCN(C(=S)NC(=O)c2ccc(F)c(F)c2)CC1`, the AC50 entry was “inactive”.
For `CCOC(=O)[C@@H]1[C@H]2COc3ccc(Br)cc3[C@@H]2N2C(=O)N(c3cccc(F)c3)C(=O)[C@]12C`, the AC50 result was “inactive”.
Consider `CCOc1ccc(NC(=O)c2ccc(CC)s2)c([N+](=O)[O-])c1`, for which the AC50 result was “inactive”.
For the compound `CNC(=O)C[C@H]1CC[C@@H]2[C@H](COc3ccc(NS(=O)(=O)c4ccccc4C)cc3C(=O)N2C)O1`, the AC50 result is “inactive”.
To `COc1ccc(C(=O)NC(CC(=O)O)c2cc([N+](=O)[O-])ccc2Cl)c(SC)c1` (centres undefined) belongs “inactive”.
In the case of `O=c1c([N+](=O)[O-])cccn1Cc1ccc(F)cc1Cl`, the AC50 result is “inactive”.
Take `O=C(C[C@H]1CC[C@H]2[C@@H](COC[C@H](O)CN2C(=O)Nc2ccc(Cl)c(Cl)c2)O1)NCc1ccncc1`: the AC50 result was “inactive”.
As to `O=S(=O)(Cc1cccc(F)c1)c1c[nH]c2ccccc12`, the AC50 was above 39 µM.
For `CC12CCC3C(=CCc4cc(O)ccc43)C1CC(=NO)C2O` (centres undefined), the AC50 was 19.4 µM (active).
As to `CCC(CO)[n+]1c(C)cc(/C=C2\Sc3ccccc3N2Cc2ccccc2)cc1C` (centres undefined), the AC50 was 3.4 µM (active).
Regarding `COc1ccc(C(=O)Nc2ccccc2C(=O)O)cc1Cl`, the AC50 was above 39 µM.
Take `O=c1[nH]c(CSc2nnc(Cc3ccccc3)o2)nc2ccccc12`: the AC50 entry was “inactive”.
Take `Oc1ccc2c(ccc3[nH]cnc32)c1`: the half-maximal activity concentration (AC50) is 20.8 µM (active).
`CCCCn1c(=S)[nH]c2c(=O)n(C)c(=O)n(C)c21`: the AC50 is 14.9 µM (active).
To `O=C(O)c1ccc(-c2ccc(O)c(F)c2)cc1` belongs 13.5 µM (active); to `Cc1c(CNC(=O)c2c([N+](=O)[O-])cnn2C)cnn1C`, “inactive”; to `CCCc1cc(=O)oc2c3c(cc(OCC(=O)NCCCn4ccnc4)c12)OC(C)(C)CC3`, “inactive”.
`CCOC(=O)Cn1c(C(F)(F)F)nc2nc(Cl)c(Cl)nc21`: the AC50 result was “inactive”.
For `CC(=O)c1ccc(Nc2ccc(-c3ccccc3F)nn2)cc1`, the AC50 was above 39 µM.
The same measure for `C[C@@H]1CN([C@@H](C)CO)S(=O)(=O)c2ccc(-c3ccncc3)cc2O[C@@H]1CN(C)Cc1ccc(Oc2ccccc2)cc1`: “inactive”; for `CCOc1ccccc1NC(=O)CCNS(=O)(=O)c1cccc2nonc12`: “inactive”; for `CNC(=O)C1CCN(S(=O)(=O)c2c(C)noc2/C=C/c2ccccc2F)CC1`: “inactive”.
To `COc1ccccc1N1CC(O)=C(c2nc3ccccc3s2)C1=N` belongs above 39 µM; to `CN1C(=O)c2cc(NC(=O)Nc3ccccc3Cl)ccc2OC[C@H]2O[C@@H](CC(=O)NCCCN3CCOCC3)CC[C@H]21`, “inactive”.
Consider `COc1ccccc1-c1cn[nH]c1-c1ccc(O)cc1O`, for which the AC50 was above 39 µM.
As to `COc1cccc(/C=C/c2onc(C)c2S(=O)(=O)N2CCC(C(=O)NC3CCCCCC3)CC2)c1`, the AC50 entry is “inactive”.
Turning to `COc1cccc(C(=O)COC(=O)c2ccc(NC(=O)c3ccccc3)cc2)c1`, the AC50 entry is “inactive”.
As for `O=S(=O)(c1ccccc1)N1CCN=C1SCc1ccccc1`, the AC50 was above 39 µM.
In the case of `COc1ccc2nccc(/C=C/c3ccnc4ccc(OC)cc34)c2c1`, the AC50 entry is “inactive”.
Regarding `O=C(CN1C(=O)CCC1=O)NNc1ccc2ccccc2c1`, the AC50 is < 0.16 µM (active).
As for `O=C(C[C@@H]1C[C@H]2c3cc(NC(=O)Nc4ccccc4)ccc3O[C@H]2[C@H](CO)O1)NCc1ccccc1`, the AC50 result was “inactive”.
The same measure for `COc1ccc(CNC(=O)C2=CC(c3ccc(OC)cc3)=NS(=O)(=O)N2C)cc1`: “inactive”.
For the compound `Nc1ccc(OCCCc2c(N)nc(N)nc2N)cc1`, the AC50 is 20.1 µM (active).
The same measure for `COC(=O)Cc1ccc(NC(=S)NCc2ccc(OC)cc2)cc1`: “inactive”; for `C=CCN=c1scc(C)n1/N=C/c1ccc(O)c(O)c1`: above 39 µM.
Regarding `Cc1cc(O)ccc1NC(=O)c1ccccc1`, the AC50 was 17.9 µM (active).
Take `O=C(COc1ccccc1)Nc1ccc(S(=O)(=O)Nc2ncccn2)cc1`: the AC50 result is “inactive”.
As for `COc1ccccc1-n1c(SCC(=O)O)nc2c(sc(=S)n2-c2ccc(C)c(C)c2)c1=O`, the AC50 was above 39 µM.
On to `O=c1c2ccccc2oc2ccc(NCCCN3CCOCC3)cc12`, for which the AC50 entry is “inactive”.
